The results in this text go back to PubChem BioAssay AID602330 (Sanford-Burnham Center for Chemical Genomics, 2012).

Out of some 1,900 compounds screened, about 85 (4%) were called active. The list is a sample of the results. A number with no mark means an inactive call. Rule as the data show it: active = inhibition above about 40%; inactive = the rest.

The target in the experiment is 72 kDa type IV collagenase (Homo sapiens) (UniProt P08253). The experiment is described as follows: MMP-2 enzyme inhibition, confirmation, counter-screen for RPN11 inhibitor project, biochemical, fluorescence, single concentration (AID 602330).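 Also: human MMP-2 activated beforehand with APMA.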 As to conditions: recombinant MMP-2, FRET peptide cleavage fluorescence; at 20 µM; stronger effect = higher value.
Sequence of 72 kDa type IV collagenase (Homo sapiens) (P08253 whole entry, looked up): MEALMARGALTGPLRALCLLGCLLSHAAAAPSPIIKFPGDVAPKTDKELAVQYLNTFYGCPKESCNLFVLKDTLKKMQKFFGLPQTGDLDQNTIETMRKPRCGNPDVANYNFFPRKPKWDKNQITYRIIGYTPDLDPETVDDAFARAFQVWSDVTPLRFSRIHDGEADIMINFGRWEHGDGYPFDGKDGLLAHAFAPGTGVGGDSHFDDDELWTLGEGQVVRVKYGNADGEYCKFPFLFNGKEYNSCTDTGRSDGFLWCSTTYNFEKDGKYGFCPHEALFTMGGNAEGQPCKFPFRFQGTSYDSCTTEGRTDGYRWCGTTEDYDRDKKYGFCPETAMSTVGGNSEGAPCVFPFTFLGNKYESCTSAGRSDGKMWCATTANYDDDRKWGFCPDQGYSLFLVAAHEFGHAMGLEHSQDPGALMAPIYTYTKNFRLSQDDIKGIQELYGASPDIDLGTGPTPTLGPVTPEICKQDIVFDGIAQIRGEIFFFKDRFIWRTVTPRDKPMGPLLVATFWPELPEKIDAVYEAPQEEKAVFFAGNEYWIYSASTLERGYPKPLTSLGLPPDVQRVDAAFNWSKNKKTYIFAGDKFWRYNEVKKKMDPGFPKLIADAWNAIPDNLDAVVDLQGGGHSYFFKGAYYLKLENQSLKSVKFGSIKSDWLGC
Broadly, the inhibition is the drop in the measured response relative to a control, in per cent. Consider `CN(C)c1ccc(-n2cccc2/C=C2/SC(=Nc3ccc(F)cc3)NC2=O)cc1`, for which the inhibition is 11.2%. With `Cc1ccc(Nc2ccccc2N)cc1` the figure was -13.4%. Then `COc1cccc(NC(=O)C(C)Oc2ccccc2)c1` (stereo not drawn), with -39.6%; and `Cc1ccc(NC(=O)CN2CCc3ccccc3C2)cc1`, with -29.5%. As for `CCNCc1cc2cc(C)ccc2[nH]c1=O`, the inhibition was -21.9%. Then `C/C(=N/Nc1nc(-c2ccccc2)c(CC(=O)O)s1)c1ccccc1`, with 4.1%; and `Cc1cc(/C=C2/SC(=O)N(CC(=O)N3CCCC3)C2=O)ccc1N1CCOCC1`, with -23%; and `CCN1CCN(c2cc3nc(C)n(Cc4ccccc4)c(=O)c3cc2NC(=O)c2ccccc2F)CC1`, with -12.5%.

For the molecule `CSC1=N/C(=C\C=C\c2cccs2)C(=O)S1`, the inhibition is 10%.

As for `COc1ccc(CNC(=O)c2nnn(CC(=O)Nc3cc(C)cc(C)c3)c2N)cc1`, the inhibition was 5.49%.

`O=C(OCc1cc2ccccc2[nH]c1=O)c1cccnc1`: the inhibition is -65.4%. In the case of `N#Cc1ccc(C(=O)Nc2cccc3cccnc23)c(F)c1`, the inhibition is -11%. For the molecule `O=C(COc1cccc(F)c1)Oc1ccc(C(=O)c2ccccc2)cc1`, the inhibition is 8.62%. For `Cc1sc2nc(COC(=O)C(NC(=O)c3ccc(Cl)cc3Cl)C(C)C)[nH]c(=O)c2c1C` (stereo not drawn), the inhibition was -38.9%. With `NC(N)=N/N=C/c1ccc(OCc2ccc(Cl)cc2Cl)cc1` the figure was 9.75%. Then `COC1=C/C(=C/c2c(N)n3nc(CC(=O)N4CCOCC4)sc3nc2=O)C=CC1=O`, with 12%; and `O=C(Nc1ccc(-c2nnc(-c3ccccc3)o2)cc1)c1ccc(Br)o1`, with 35.4%; and `Cc1oc2c(C)c3oc(=O)c(CC(=O)N[C@@H](CC(C)C)C(=O)N[C@@H](Cc4ccccc4)C(=O)O)c(C)c3cc2c1C`, with -12.8%. With `CCOC(=O)N1CCC(NC(=O)C(NS(=O)(=O)c2ccc3c(c2)CCN3C(=O)CC)C(C)C)CC1` (stereo not drawn) the figure was -20.7%; with `CCc1ccc(NC(=O)CS(=O)CC(=O)NCCCc2ccccc2)cc1` (stereo not drawn), -2.62%.

On to `Cc1c(N=Nc2ccc(N(C)C)cc2)c(=O)n(-c2ccccc2)n1C`, for which the inhibition was -25.6%. Then `CCc1ccc(-c2cc(C(=O)NCc3ccco3)c3ccccc3n2)s1`, with -10.6%. With `Cc1ccc(Nc2nc(Cl)c(C=O)s2)cc1` the figure was -10.8%; with `CC(C)Cn1c(CCC(=O)O)ccc1-c1cccs1`, -47.9%.

As to `CCOc1cc(/C=C2\SC(N3CCCC(C)C3)=NC2=O)ccc1O` (stereo not drawn), the inhibition is -18.9%.

`O=C(CSc1cccc2cccnc12)N/N=C/c1cccnc1`: the inhibition was -15.4%.

Consider `Cc1ccc(N=Cc2c(O)cc(C)oc2=O)c(C)c1`, for which the inhibition was -22.6%. With `Oc1ccc(/C=N/Nc2nc(-c3ccccc3F)nc3ccccc23)c(O)c1` the figure was -56.3%; with `CC(=O)/C(=N\Nc1ccc(Cl)cc1Cl)Sc1cccc2cccnc12`, -27.9%. Then `CCOc1ccc(NC(=O)c2ccc(NC(=O)COC(=O)c3ccc(NC(=O)CC#N)cc3)cc2)cc1`, with 10.8%; and `CCC(C)Cn1c(O)cc2nn(-c3nc4ccccc4s3)c(=O)c-2c1C` (stereo not drawn), with -2.01%. Take `CCCCCCCCCCOC(=O)Cn1c(COc2cccc(OC)c2)[n+](C)c2ccccc21`: the inhibition was -10.1%. With `O=C(CCS(=O)(=O)c1cccc2nonc12)NCCc1ccccc1Cl` the figure was -10.6%; with `C=CCn1c(SCC(=O)NCc2ccccc2)nnc1-c1cc(Br)ccc1O`, -13%; with `COc1ccc(CC(=O)Nc2ccc(-c3nnc(-c4ccc(C)cc4)o3)cc2)cc1`, -21.6%. For the molecule `COc1cccc(/C=C(/CC(=O)Nc2ccc(N3CCOCC3)cc2)c2nc3ccccc3s2)c1`, the inhibition is 30.2%. Turning to `CCOc1ccc(-n2c(O)c(/C=N/Nc3nnc(C)c(=O)[nH]3)c3ccccc3c2=O)cc1`, the inhibition is -6.64%. With `CCC/C=C(\CCC)C(NC(=O)Cc1ccccc1)c1ccc(C(=O)OC)cc1` (stereo not drawn) the figure was -6.21%; with `Cc1nc2ccccc2n1C(=O)N1CCOCC1`, -8.73%; with `CC(C)Oc1ccc(/C=C(\NC(=O)/C=C/c2ccco2)C(=O)NCCc2nc3ccccc3[nH]2)cc1`, -12%.

Turning to `CC1CCN(c2ccc3c(c2)S(=O)(=O)c2cc(C(=O)O)ccc2C3=O)CC1`, the inhibition was -51.3%.

As to `CCCCCCSc1ccc([C@@H]2[C@H]3C(=O)N(CC)C(=O)[C@H]3[C@]3(C(=O)OC)CCCCN23)cc1`, the inhibition is -13.2%. With `O=C(CSc1nc2ccccc2c(=O)[nH]1)Nc1nc(-c2ccc(Br)cc2)cs1` the figure was 51.9% (active); with `COc1ccc(Cl)cc1NC(=O)CCS(=O)(=O)c1ccc(Br)cc1`, -0.68%. Then `Cc1cc(OCC(=O)Nc2nccs2)c2c(C)c(C)c(=O)oc2c1`, with 0.79%; and `N#Cc1c(-c2cccs2)nc(SCC(=O)c2ccc(Br)cc2)[nH]c1=O`, with 47% (active).

With `Cc1nc2ccccc2nc(=O)c1NNc1ccc([N+](=O)[O-])cc1`, the inhibition is -26.6%. With `COc1ccc2[nH]c(=O)c(-c3noc(-c4ccc(F)cc4)n3)cc2c1` the figure was -20.1%; with `CCN(CC)C(=O)CSc1nc2ccccc2n1CC(=O)N1CCN(c2ccccc2OC)CC1`, 8.93%. Then `Cc1ccc2cc(C#N)c(NCCNC(=S)NCCCN3CCOCC3)nc2c1`, with -15%; and `Nc1nonc1-n1nnc(C(=O)N/N=C/c2cc(Br)ccc2O)c1CSC1=NCCS1`, with -8.38%. Then `Oc1c(CN2CCCC2)cc(COCc2ccccc2)c2cccnc12`, with 14.7%.

`CCCOc1ccc(Cn2c(O)cc(=O)[nH]c2=O)cc1`: the inhibition was -16.6%.

For `Cc1nc2ccc(C(=O)N3CCSCC3)cc2s1`, the inhibition is -42.3%. Then `O=C(O)c1ccc(NN=CC2=C(N3CCOCC3)/C(=C/c3ccccc3)CC2)cc1`, with -0.54%; and `Cc1ccc(-c2nnc(-c3ccc(NC(=O)c4cccs4)cc3)o2)cc1`, with -49.7%; and `COc1cc(/C=C2/SC(=S)N(Cc3ccccc3)C2=O)cc(OC)c1O`, with -7.17%. Then `CS(=O)(=O)c1ccc2c(c1)SC1=NC(=O)/C(=C/c3ccco3)C(=N)N12`, with 13%.
